± gives the uncertainty stated by the source. Over roughly 9,900 compounds, “viability index relative to DMSO control” has its median near 1; the lowest 2% begin near 0.85. Only a selection was taken, and the lowest values are over-represented in it overall.
System: Plasmodium falciparum NF54 stage V gametocytes
Experiment: viability index relative to DMSO control (fraction); higher = less gametocyte killing
Details: 2.5 µM, incubation time: 72 h
In short: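 P. falciparum NF54 stage V gametocytes in serum-free screening medium (0.75% gametocytemia, 1.25% hematocrit, 10 µl) were incubated with compound at 2.5 µM in 1,536-well plates for 72 hr at 37°C under low oxygen. Then 3 µl of 2.5 µM MitoTracker Red CMXRos plus 0.13% saponin was added for one to two hours. One field per well was imaged, 20–70 µm2 red particles were counted, and the viability index was the count divided by the plate mean of DMSO wells.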

[1] = library set: Broad Institute DOS
[2] = library set: Broad Institute Blood Stage

Question: `O=C(CN1CCOCC1)N[C@H]1CC[C@H](CCn2cc(C3CC3)nn2)O[C@@H]1CO` was tested. Which viability index [1] did it give?
Answer: 1.16 ± 0.021

Question: With `C/C=C/c1ccc2n(c1=O)C[C@@H]1N[C@H]2[C@H](C(=O)NC2CCCC2)[C@H]1CO.C/C=C\c1ccc2n(c1=O)C[C@@H]1N[C@H]2[C@H](C(=O)NC2CCCC2)[C@H]1CO` as the molecule, how does the viability index [1] read?
Answer: 1.04 ± 0.018

Question: How did the viability index [1] turn out when `COc1ccc2c3c([C@@H](CO)N(C[C@]33CN(C3)C(=O)c3cccc(F)c3)C(=O)c3cccc(F)c3)n(C)c2c1` was run?
Answer: 0.848 ± 0.02

Question: With `COc1ccc2c3c([C@H](CO)N(C[C@]33CN(C3)C(=O)c3cccc(F)c3)C(=O)c3cccc(F)c3)n(C)c2c1` as the molecule, how does the viability index [1] read?
Answer: 1.04 ± 0.047

Question: How did the viability index [1] turn out when `COc1ccc2c3c([C@H](CO)N(C[C@]33CCN(CC3)C(=O)c3ccccc3)C(=O)c3ccccc3)n(C)c2c1` was run?
Answer: 0.979 ± 0.13

Question: For `CCS(=O)(=O)N1CC[C@@]2(CC1)CN([C@@H](CO)c1c2c2ccc(OC)cc2n1C)C(=O)c1cccc(F)c1`, which viability index [1] is on record?
Answer: 1.02 ± 0.079

Question: For `COc1ccc2c(c1)n(C)c1[C@H](CO)N(C[C@]3(CCN(C)CC3)c21)C(=O)c1ccc(F)cc1`, which viability index [1] is on record?
Answer: 1.05 ± 0.018

Question: With `COc1ccc2c3c([C@@H](CO)N(C[C@]33CCN(CC3)C(=O)c3ccccc3)C(=O)c3ccccc3)n(C)c2c1` as the molecule, how does the viability index [1] read?
Answer: 0.761 ± 0.011

Question: Which viability index [1] does the source give for `Cc1noc(C)c1S(=O)(=O)Nc1ccc2c(c1)C(=O)N([C@@H](C)CO)C[C@H](C)[C@H](CN(C)Cc1ccc(C(=O)O)cc1)OCCCC[C@H](C)O2` here?
Answer: 1.14 ± 0.051

Question: For `O=C(C[C@H]1C[C@H]2c3cc(NC(=O)C4CCOCC4)ccc3O[C@H]2[C@H](CO)O1)NCc1cccnc1`, which viability index [1] is on record?
Answer: 1.086 ± 0.0019

Question: Which viability index [1] does the source give for `O=C(N[C@H]1CC[C@@H](CCn2cc(-c3ccccc3F)nn2)O[C@H]1CO)c1ccc2c(c1)OCO2` here?
Answer: 1.1 ± 0.06

Question: For `COC(=O)C[C@@H]1CC[C@H]2[C@@H](COc3ccc(NS(=O)(=O)c4ccc(C)cc4)cc3C(=O)N2C)O1`, which viability index [1] is on record?
Answer: 1.07 ± 0.083

Question: For `CN1C(=O)c2cc(NC(=O)c3ccc(F)c(F)c3)ccc2OC[C@H]2O[C@@H](CC(=O)N3CCCCC3)CC[C@H]21`, which viability index [1] is on record?
Answer: 1.1 ± 0.0047

Question: `COCC(=O)N1C[C@@]2(C1)CN(Cc1ccc3OCOc3c1)[C@H](CO)c1c2c2ccc(OC)cc2n1C` was tested. Which viability index [1] did it give?
Answer: 0.938 ± 0.068

Question: For `COc1ccc2c3c([C@H](CO)N(Cc4ccccc4Cl)C[C@]33CCN(CC3)C(=O)CC3CC3)n(C)c2c1`, which viability index [1] is on record?
Answer: 0.922 ± 0.014

Question: `COc1ccc2c3c([C@@H](CO)N(C)C[C@]33CCN(CC3)C(=O)c3ccc4OCOc4c3)n(C)c2c1` was tested. Which viability index [1] did it give?
Answer: 0.9516 ± 0.0011

Question: Which viability index [1] does the source give for `COc1ccc(cc1)S(=O)(=O)N1C[C@@]2(C1)CN([C@H](CO)c1c2c2ccc(OC)cc2n1C)C(=O)CN(C)C` here?
Answer: 0.841 ± 0.028

Question: With `COc1ccc2c3c([C@@H](CO)N(CC4CC4)C[C@]33CN(C3)C(=O)c3ccc4OCOc4c3)n(C)c2c1` as the molecule, how does the viability index [1] read?
Answer: 1.02 ± 0.016

Question: `COc1ccc2c3c([C@H](CO)N(Cc4ccc5OCOc5c4)C[C@]33CN(C3)C(=O)c3ccc4OCOc4c3)n(C)c2c1` was tested. Which viability index [2] did it give?
Answer: 0.435 ± 0.088

Question: How did the viability index [1] turn out when `COc1ccc2c3c([C@@H](CO)N(C[C@]33CCN(CC3)S(C)(=O)=O)C(=O)CN(C)C)n(C)c2c1` was run?
Answer: 0.956 ± 0.029

Question: With `COc1ccc(cc1)S(=O)(=O)N1C[C@@]2(C1)CN([C@@H](CO)c1c2c2ccc(OC)cc2n1C)C(=O)CN(C)C` as the molecule, how does the viability index [1] read?
Answer: 0.95 ± 0.059

Question: `COc1ccc2c3c([C@H](CO)N(Cc4ccccc4Cl)C[C@]33CN(C3)C(=O)CN(C)C)n(C)c2c1` was tested. Which viability index [1] did it give?
Answer: 0.782 ± 0.042

Question: For `COc1ccc2c3c([C@@H](CO)N(Cc4ccccc4Cl)C[C@]33CCN(CC3)C(=O)CC3CC3)n(C)c2c1`, which viability index [1] is on record?
Answer: 0.939 ± 0.025

Question: How did the viability index [1] turn out when `COc1ccc2c3c([C@@H](CO)N(C[C@]33CCN(CC3)C(=O)c3ccc4OCOc4c3)C(=O)Nc3ccc(F)cc3)n(C)c2c1` was run?
Answer: 0.967 ± 0.057

Question: With `COc1ccc2c3c([C@H](CO)N(C[C@]33CCN(CC3)C(=O)c3ccc4OCOc4c3)C(=O)Nc3ccc(F)cc3)n(C)c2c1` as the molecule, how does the viability index [1] read?
Answer: 0.846 ± 0.055

Question: `COc1ccc2c3c([C@@H](CO)NC[C@]33CN(CC4CCOCC4)C3)n(C)c2c1` was tested. Which viability index [1] did it give?
Answer: 1.07 ± 0.029

Question: With `C[C@H](CO)N1C[C@H](C)[C@H](CN(C)Cc2ccc(Oc3ccccc3)cc2)Oc2ccc(N(C)C)cc2C1=O` as the molecule, how does the viability index [1] read?
Answer: 1.01 ± 0.043

Question: Which viability index [1] does the source give for `O=C(CCN1CCCCC1)N[C@H]1CC[C@@H](CCn2cc(-c3cccc(F)c3)nn2)O[C@H]1CO` here?
Answer: 1.07 ± 0.038

Question: Which viability index [1] does the source give for `C[C@@H]1CN([C@@H](C)CO)C(=O)c2cc(NC(=O)Nc3cccc4ccccc34)ccc2O[C@@H](C)CCCCO[C@@H]1CN(C)S(=O)(=O)c1cn(C)cn1` here?
Answer: 0.949 ± 0.081

Question: With `C[C@@H]1CC(=O)NCC/C=C\C[C@H](c2ccc3c(c2)OCO3)NC1=O` as the molecule, how does the viability index [1] read?
Answer: 1.059 ± 0.0056

Question: `C[C@@H]1CN([C@@H](C)CO)C(=O)CCCn2nncc2CO[C@H]1CN(C)S(=O)(=O)c1cn(C)cn1` was tested. Which viability index [1] did it give?
Answer: 1.07 ± 0.065

Question: `C[C@H]1CN([C@@H](C)CO)C(=O)c2cc(N(C)C)ccc2O[C@@H]1CN(C)CC1CCCCC1` was tested. Which viability index [1] did it give?
Answer: 1.01 ± 0.12

Question: For `COc1ccc2c3c([C@H](CO)N(C[C@]33CN(Cc4ccccc4F)C3)C(=O)Nc3ccc(F)cc3)n(C)c2c1`, which viability index [1] is on record?
Answer: 1 ± 0.091

Question: `COc1ccc2c3c([C@@H](CO)N(C[C@]33CN(Cc4ccccc4F)C3)C(=O)Nc3ccc(F)cc3)n(C)c2c1` was tested. Which viability index [1] did it give?
Answer: 0.791 ± 0.066

Question: How did the viability index [1] turn out when `COc1ccc2c3c([C@@H](CO)N(C[C@]33CN(C3)C(=O)Cc3ccncc3)C(=O)Nc3ccc(F)cc3)n(C)c2c1` was run?
Answer: 0.974 ± 0.085

Question: Which viability index [1] does the source give for `COc1cccc(C#Cc2ccc([C@@H]3[C@H](CO)N4C(=O)CN(C(=O)Cc5cccnc5)C[C@@H]34)cc2)c1` here?
Answer: 0.904 ± 0.094

Question: For `COc1cccc(C#Cc2ccc([C@H]3[C@H]4CN(C(=O)Cc5cccnc5)CC(=O)N4[C@H]3CO)cc2)c1`, which viability index [1] is on record?
Answer: 1.057 ± 0.0037

Question: How did the viability index [1] turn out when `COc1cccc(C#Cc2ccc([C@H]3[C@H](CO)N4C(=O)CN(C(=O)Cc5cccnc5)C[C@@H]34)cc2)c1` was run?
Answer: 0.945 ± 0.048

Question: Which viability index [1] does the source give for `COc1cccc(C#Cc2ccc([C@@H]3[C@@H](CO)N4C(=O)CN(C(=O)Cc5cccnc5)C[C@H]34)cc2)c1` here?
Answer: 1.01 ± 0.084

Question: For `O=C(Cc1cccnc1)N1CC(=O)N2[C@H](CO)[C@@H](c3ccc(C#CC4CCCCC4)cc3)[C@@H]2C1`, which viability index [1] is on record?
Answer: 1.07 ± 0.032

Question: How did the viability index [2] turn out when `COc1cccc(C#Cc2ccc([C@H]3[C@@H](CO)N4C(=O)CN(C(=O)Cc5ccccc5)C[C@H]34)cc2)c1` was run?
Answer: 0.778 ± 0.047

Question: `O=C(Cc1cccnc1)N1CC(=O)N2[C@H](CO)[C@@H](c3ccc(C#CC4CCCCC4)cc3)[C@H]2C1` was tested. Which viability index [1] did it give?
Answer: 1.04 ± 0.06

Question: Which viability index [1] does the source give for `COc1cccc(C#Cc2ccc([C@H]3[C@@H](CO)N4C(=O)CN(C(=O)Cc5cccnc5)C[C@H]34)cc2)c1` here?
Answer: 0.804 ± 0.11

Question: Which viability index [2] does the source give for `COc1cccc(C#Cc2ccc([C@H]3[C@@H](CO)N4C(=O)CN(C(=O)c5ccccc5)C[C@H]34)cc2)c1` here?
Answer: 0.754 ± 0.074

Question: For `O=C(Cc1cccnc1)N1CC(=O)N2[C@H](CO)[C@H](c3ccc(C#CC4CCCCC4)cc3)[C@H]2C1`, which viability index [1] is on record?
Answer: 0.801 ± 0.073

Question: For `CCCNC(=O)N1CC(=O)N2[C@H](CO)[C@@H](c3ccc(C#Cc4cccc(OC)c4)cc3)[C@H]2C1`, which viability index [1] is on record?
Answer: 0.936 ± 0.075

Question: Which viability index [1] does the source give for `CCCNC(=O)N1CC(=O)N2[C@H](CO)[C@H](c3ccc(C#Cc4cccc(OC)c4)cc3)[C@@H]2C1` here?
Answer: 1.02 ± 0.062

Source: the supplement of paper PMC4723716
